# Data from PubChem BioAssay (NCATS).
# Results filed as inconclusive are left out. A call without a number means that no potency is given here. A number with no mark means an inactive call. Activity calls are given as the source filed them. Calls follow the shape of the dose curve; as a rule, active = well fitted curve in the direction sought with a large enough effect; inconclusive = small, poorly fitted or top-dose-only effect, or another doubt; inactive = no such curve, though single readings can be large; an effect the other way counts as inactive or inconclusive.
# How the values were obtained:
# MCC-13 = assay: qHTS assay to identify novel small-molecules to repurpose for Merkel cell carcinoma treatment (AID 1296009); conditions: MCC and control cell lines, CellTiter-Glo viability, 72 h; series mostly up to 46 µM; also: nearly all actives have a fitted effect of over 60% in size
# In short: (§1)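 CellTiter-Glo luminescence after 72 hr compound exposure at 37 degree celsius gave cell viability. Libraries NPC and MIPE were run as 8- and 11-point dose responses; RLUs normalized to DMSO (negative) and no-cell (cytotoxicity) controls.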
# MCC-26 = assay: as above; conditions: MCC and control cell lines, CellTiter-Glo viability, 72 h; series mostly up to 46 µM
# In short: as §1
# MKL-1 = assay: as above; conditions: MCC and control cell lines, CellTiter-Glo viability, 72 h; series mostly up to 46 µM
# In short: as §1
# MKL-2 = assay: as above; conditions: MCC and control cell lines, CellTiter-Glo viability, 72 h; series mostly up to 46 µM
# In short: as §1
# UISO = assay: as above; conditions: MCC and control cell lines, CellTiter-Glo viability, 72 h; series mostly up to 46 µM
# In short: as §1
# WaGa = assay: as above; conditions: MCC and control cell lines, CellTiter-Glo viability, 72 h; series mostly up to 46 µM
# In short: as §1
# C33A = assay: Primary qHTS to identify gynecologic anti-cancer compounds using libraries of approved drugs and bioactive compounds (AID 1345084); conditions: Gynecologic cancer cell panel viability, ATPlite luminescence, 48 h; series mostly up to 57.5 µM; also: nearly all actives have a fitted effect of over 55% in size
# In short: (§2)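 Cytotoxicity screen measuring ATP content by luciferase luminescence. Each compound is applied at five concentrations for 48 h at 37 C with 5% CO2.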
# CASKI = assay: as above; conditions: Gynecologic cancer cell panel viability, ATPlite luminescence, 48 h; series mostly up to 57.5 µM
# In short: as §2
# CAOV3 = assay: as above; conditions: Gynecologic cancer cell panel viability, ATPlite luminescence, 48 h; series mostly up to 57.5 µM
# In short: as §2
# NIH3T3 = assay: qHTS assay to identify novel small-molecules to repurpose for Merkel cell carcinoma treatment (AID 1296009); conditions: MCC and control cell lines, CellTiter-Glo viability, 72 h; at 44.8 µM (top of the series); also: nearly all actives have a fitted effect of over 60% in size
# In short: as §1
# Potency is read from the fitted curve at half-maximal effect.
Compound,Potency (MCC-13),Potency (MCC-26),Potency (MKL-1),Potency (MKL-2),Potency (UISO),Potency (WaGa),Potency (C33A),Potency (CASKI),Potency (CAOV3),outcome (NIH3T3)
CCCCN1C[C@H](O)[C@@H](O)[C@H](O)[C@H]1CO,inactive,inactive,inactive,inactive,inactive,inactive,inactive,inactive,,
OC(C#CCN1CCCC1)(c1ccccc1)c1ccccc1,inactive,inactive,inactive,inactive,inactive,inactive,inactive,inactive,inactive,
OCCOCCN1CCN(C2=Nc3ccccc3Sc3ccccc32)CC1,inactive,inactive,inactive,inactive,inactive,inactive,inactive,inactive,,
COC(=O)C(c1ccccc1Cl)N1CCc2sccc2C1 (stereo unspecified),inactive,inactive,inactive,inactive,inactive,inactive,inactive,inactive,,
Cc1cccc(C)c1NC(=O)CN1CCCCCC1,inactive,,inactive,inactive,inactive,inactive,inactive,inactive,inactive,
CCCCCCCCCCCCOCCOCCOCCOCCOCCOCCOCCOCCOCCO,inactive,inactive,,,,21.1 µM (active),,,inactive,
CN(CCCN1c2ccccc2CCc2ccccc21)CC(=O)c1ccc(Cl)cc1,inactive,inactive,inactive,,,,inactive,inactive,inactive,
COc1cc(C(=S)N2CCOCC2)ccc1O,inactive,,inactive,inactive,inactive,inactive,inactive,inactive,inactive,
CCN(CC)CCNC(=O)COc1ccc(OC)cc1,inactive,,inactive,inactive,inactive,inactive,inactive,inactive,inactive,
C#C[C@]1(O)CC[C@H]2[C@@H]3CCC4=CC(=O)CC[C@@H]4[C@H]3CC[C@@]21CC,inactive,,inactive,inactive,inactive,inactive,inactive,inactive,,
CNCCCCOc1ccccc1Cc1ccccc1,inactive,inactive,,18.8 µM (active),,18.8 µM (active),25.1 µM (active),,,
CN1CCC(OC(c2ccccc2)c2ccccc2)CC1,inactive,,inactive,inactive,inactive,inactive,inactive,inactive,,inactive
CCOCCn1c(N2CCCN(C)CC2)nc2ccccc21,inactive,,inactive,inactive,inactive,inactive,inactive,inactive,,
CC(C)(C)NC[C@H](O)COc1cccc2c1CCCC2=O,inactive,,inactive,inactive,inactive,inactive,inactive,inactive,inactive,
NS(=O)(=O)c1ccc(Cl)c(S(N)(=O)=O)c1,inactive,,inactive,inactive,inactive,inactive,inactive,inactive,,
CN1CCN(CCC(=O)N2c3ccccc3Sc3ccc(C(F)(F)F)cc32)CC1,inactive,inactive,,,,,,,22.4 µM (active),
CCc1nn(CCCN2CCN(c3cccc(Cl)c3)CC2)c(=O)n1CCOc1ccccc1,inactive,inactive,,,,,inactive,inactive,,
Cc1c[nH]c2ccccc12,inactive,inactive,,inactive,inactive,,inactive,inactive,inactive,inactive
NCCNc1cccc2ccccc12,inactive,inactive,,,inactive,,inactive,inactive,,
CC(=O)O[C@]1(C(C)=O)CC[C@H]2[C@@H]3C=C(C)C4=CC(=O)CC[C@]4(C)[C@H]3CC[C@@]21C,inactive,,inactive,inactive,inactive,inactive,inactive,inactive,inactive,
CN(C)C(=O)Nc1ccc(Cl)c(Cl)c1,inactive,,inactive,inactive,inactive,inactive,inactive,inactive,inactive,
Cn1c(=O)c2[nH]c(Br)nc2n(C)c1=O,inactive,,inactive,inactive,inactive,inactive,inactive,inactive,inactive,
CCCCC(CC)COC(=O)c1ccc(N(C)C)cc1 (stereo unspecified),inactive,,inactive,inactive,inactive,inactive,inactive,inactive,inactive,
